In all, about 68,000 sequences were measured (“fluorescence intensity (a.u.)”: median about 9,100, highest 2% from about 16,000 on). What follows is part of a selection rich in the highest values, with near analogues and random picks from the rest.
What follows are sequences tested against OsWRKY34 (Oryza sativa, UniProt Q0JBA9 1-250) (assay: protein-binding microarray (RPBM); PBS, 2% BSA, 51.3 ng/ul salmon testes DNA, 50 uM zinc acetate, 200 nM TF, 25 C, 1 h; high values mean tight binding). Conditions: protein: recombinant; tags: N-terminal polyhistidine and DsRed monomer fusion (pET32a); label: CyDye5-dUTP incorporated in the synthesized complementary strand; 3' TTTTT single-stranded linker to array surface; dsDNA, one strand shown.
Sequence of OsWRKY34 (Q0JBA9 entry or part of it): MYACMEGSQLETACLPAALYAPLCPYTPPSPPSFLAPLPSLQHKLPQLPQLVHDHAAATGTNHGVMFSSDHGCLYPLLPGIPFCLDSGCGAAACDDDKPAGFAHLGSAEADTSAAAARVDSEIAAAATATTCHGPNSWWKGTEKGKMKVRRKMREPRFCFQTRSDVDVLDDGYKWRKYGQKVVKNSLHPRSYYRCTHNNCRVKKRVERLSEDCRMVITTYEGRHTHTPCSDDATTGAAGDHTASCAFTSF
Procedure, shortened: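 The binding signal is fluorescence intensity per feature, in arbitrary units, read on an Axon 4000B scanner. Polyhistidine- and DsRed-tagged transcription factors (N-terminal fusions) from E. coli BL21-CodonPlus were purified on Ni–NTA and applied at 200 nM for 1 h at 25 °C to a double-stranded, BSA-blocked custom Agilent array in buffer with 50 µM zinc acetate.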
With “GATCTCTCTCTCATCAGGACCCCGGCCTTAAGTTGTTTCTCGGAGTCACCTAGTGCAG” the binding signal was 9120 fluorescence intensity (a.u.).
“GTGGGCAGATTTAGTTTTAATGGGTGTGGGTACGGAGAGTCGGAGTCACCTAGTGCAG” was tested, and the binding signal was 8900 fluorescence intensity (a.u.).
In the case of “CTGGTAGGATTGCTGCTTGCTTTGCCTTCACGTCATTATCCGGAGTCACCTAGTGCAG”, the binding signal is reported as 11200 fluorescence intensity (a.u.).
For “TTCTGATATCTGGTCATATTTTTTTGAACAGGTAGCTATTCGGAGTCACCTAGTGCAG”, the binding signal was 27000 fluorescence intensity (a.u.).
“TGACAATGGTGTTGCATCTCCAAAGCTGCAGAAACAAACACGGAGTCACCTAGTGCAG” was tested, and the binding signal was 48300 fluorescence intensity (a.u.).
With “TTCTAAATAATATTTGACGCCGTTGACTTTTTTAAATATACGGAGTCACCTAGTGCAG” the binding signal was 14600 fluorescence intensity (a.u.).
With “GTTACTGCACATTGACCATCGCGTTACTGCACCGTTCTGCCGGAGTCACCTAGTGCAG” the binding signal was 8940 fluorescence intensity (a.u.).
“ATGTTTGACTTTTTTTTAAAAAATTTATATTTTTTTAAATCGGAGTCACCTAGTGCAG” was tested, and the binding signal was 8390 fluorescence intensity (a.u.).
“TTCAGTTTTCACTTCATTATTTTGCCGTTTCTCTTTGACCCGGAGTCACCTAGTGCAG” was tested, and the binding signal was 12300 fluorescence intensity (a.u.).
With “TGATATCTTTTTCTTTAATGACTTTCCGTGTTTTCAACGTCGGAGTCACCTAGTGCAG” the binding signal was 8090 fluorescence intensity (a.u.).
For “CCCTCTCTCTATTTAAGCAAGCACATTCTCCTCTTCTTCTCGGAGTCACCTAGTGCAG”, the binding signal was 8240 fluorescence intensity (a.u.).
“CTTGCCATGGTGTTGATTTGGGGCGGGAAGAAGCATCGGGCGGAGTCACCTAGTGCAG” was tested, and the binding signal was 16800 fluorescence intensity (a.u.).
With “GTGGCTGCGTGTGGTGGCGTTGCACGGCTCGGGTGGGCTCCGGAGTCACCTAGTGCAG” the binding signal was 8660 fluorescence intensity (a.u.).
For “TCATTTGTCATCCATAAGTTTATATTTTGTACTTTTAGTTCGGAGTCACCTAGTGCAG”, the binding signal was 8550 fluorescence intensity (a.u.).
For “GGCTGGGGTGGGCTCTACTTGACAGACTGATACTCCTACTCGGAGTCACCTAGTGCAG”, the binding signal was 19600 fluorescence intensity (a.u.).
In the case of “TTGTTTATTTAAGGTGTGATTGTATTTGGATCATGTTTTGCGGAGTCACCTAGTGCAG”, the binding signal is reported as 8980 fluorescence intensity (a.u.).
For “GCGTTGTGGGTGTCTTGTGTTGTACTGCGTAATTCTTAAACGGAGTCACCTAGTGCAG”, the binding signal was 15000 fluorescence intensity (a.u.).
With “ACCGAAAGTTCAATTTGGTCCTTTACATTTTATTTTGTCCCGGAGTCACCTAGTGCAG” the binding signal was 8240 fluorescence intensity (a.u.).
For “GTGTGTAGTGGTGTTTGTGCGCGGCCTCTAATATCATGTACGGAGTCACCTAGTGCAG”, the binding signal was 11600 fluorescence intensity (a.u.).
In the case of “GACCCCTCCGACCGCTACGCCAACCACAACACCGTCTTCTCGGAGTCACCTAGTGCAG”, the binding signal is reported as 9430 fluorescence intensity (a.u.).
With “TAATAGATGACGCCGTTGACTTTTTCTCACATGTTTGACCCGGAGTCACCTAGTGCAG” the binding signal was 33000 fluorescence intensity (a.u.).
“CTGTGCGGGAGGTGGAGATGGAGATGGTGGGTGGATCGGACGGAGTCACCTAGTGCAG” was tested, and the binding signal was 8630 fluorescence intensity (a.u.).
For “GTTGACTTTTTGATTAACGTTTGACCATTCGTTTTATTCACGGAGTCACCTAGTGCAG”, the binding signal was 9480 fluorescence intensity (a.u.).
For “GTACACCGAAAGAAACCAACTCGTGTCCATCCATCCGTCTCGGAGTCACCTAGTGCAG”, the binding signal was 8070 fluorescence intensity (a.u.).
For “TTGCTTTCCTTGGCCTCACGCTTGTTCCATGTTAGTTCGACGGAGTCACCTAGTGCAG”, the binding signal was 16100 fluorescence intensity (a.u.).
With “CTGATTTTCATTTGAGAACAAAGTTTCTACGCATATTACCCGGAGTCACCTAGTGCAG” the binding signal was 8240 fluorescence intensity (a.u.).
For “TTTAATGTATGGTGCCGTTGACTTTTTTTATCAATATTTGCGGAGTCACCTAGTGCAG”, the binding signal was 41200 fluorescence intensity (a.u.).
For “GGCGTGTTGGTGTGCGTGGATTGGGTGGGTGAGGAGGATGCGGAGTCACCTAGTGCAG”, the binding signal was 13000 fluorescence intensity (a.u.).
In the case of “TCTTTTACACTTCATTTATTTTTTCATGCACCAAGGCTTACGGAGTCACCTAGTGCAG”, the binding signal is reported as 9810 fluorescence intensity (a.u.).
“CTTGGACCCACTTAATATGTTATATGGCTATTTCTAGTCACGGAGTCACCTAGTGCAG” was tested, and the binding signal was 8220 fluorescence intensity (a.u.).
In the case of “CGCCGCCGCCGCCGCCGCCGCGCTCGCTCGCTCGCTTCTTCGGAGTCACCTAGTGCAG”, the binding signal is reported as 10200 fluorescence intensity (a.u.).
For “GCCCTTCCTCTCCTCACTCACACTGCCCTGTTCATCTCTTCGGAGTCACCTAGTGCAG”, the binding signal was 8540 fluorescence intensity (a.u.).
With “AAGAAGGGGAAGGGAGTTTCTATGGTTCTTGCTGGTGCCGCGGAGTCACCTAGTGCAG” the binding signal was 8750 fluorescence intensity (a.u.).
For “GCTATGAGATTTATATATTTTTTTGTCCTGGGCTTCTTTTCGGAGTCACCTAGTGCAG”, the binding signal was 9510 fluorescence intensity (a.u.).
For “CTCTTGCTCTGCTCTGTTTTTGGCCCATCCTCACCCACAACGGAGTCACCTAGTGCAG”, the binding signal was 10600 fluorescence intensity (a.u.).
In the case of “TGAGTGGTGGGAGGAGTTAGCAAGTGGTTTGACCGTGGTTCGGAGTCACCTAGTGCAG”, the binding signal is reported as 11800 fluorescence intensity (a.u.).
With “CTGAACTCTCTCTCGCTCTCCGGCTCTCTGTATTCCTTCACGGAGTCACCTAGTGCAG” the binding signal was 19800 fluorescence intensity (a.u.).
In the case of “GCATCCTTTTCATTGGCCTTTGCGTGTAATTTGGGGCATGCGGAGTCACCTAGTGCAG”, the binding signal is reported as 9230 fluorescence intensity (a.u.).
“CCTCCTCTCCCTTTTCTGCTGTTTCTCTCTCTCACACACTCGGAGTCACCTAGTGCAG” was tested, and the binding signal was 8470 fluorescence intensity (a.u.).
“TGTCTTAATTTCGTGGAAGGCCATAGCGGAGAGATCAAAACGGAGTCACCTAGTGCAG” was tested, and the binding signal was 17400 fluorescence intensity (a.u.).
With “GTGGGGTTGGGTTACGTGGTGGAGCTGAGCCCGGCGGCGCCGGAGTCACCTAGTGCAG” the binding signal was 11600 fluorescence intensity (a.u.).
For “TATTAGTGGTATATATCCCTATCAGTCATTCTGCTTGCTTCGGAGTCACCTAGTGCAG”, the binding signal was 9260 fluorescence intensity (a.u.).
In the case of “TTATCTAGATTCGTATTACTAGGATGTGTCTCGTTCAACCCGGAGTCACCTAGTGCAG”, the binding signal is reported as 8780 fluorescence intensity (a.u.).
With “ACGCTTACAACATGCGCATACACGCACACCCAATCCTATGCGGAGTCACCTAGTGCAG” the binding signal was 11000 fluorescence intensity (a.u.).

— paper PMC7819943, “Rice protein-binding microarrays: a tool to detect cis-acting elements near promoter regions in rice”
